# Experimental data reported in the supplement of paper PMC5641865, “A screen for kinase inhibitors identifies antimicrobial imidazopyridine aminofurazans as specific inhibitors of the Listeria monocytogenes PASTA kinase PrkA” (The Journal of Biological Chemistry, 2017).
# Where “and” joins values, the source holds several entries; their conditions need not be identical. Identical values can stand only once. ± gives the standard deviation of the averaged measurements.
# Tested on: Listeria monocytogenes 10403S
# Assay: growth inhibition relative to ceftriaxone-alone control; higher = stronger potentiation of ceftriaxone growth inhibition
# Conditions: 10 µM; ceftriaxone 1 ug/ml; 12 h
# 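Also: End-point A600 read in BHI broth at 37 °C with 2% DMSO, inhibition computed as (1 − OD with compound plus ceftriaxone ÷ OD with ceftriaxone only) × 100.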
row,Compound,growth inhibition
1,Cc1[nH]c(/C=C2\C(=O)Nc3ccc(S(=O)(=O)N(C)c4cccc(Cl)c4)cc32)c(C)c1C(=O)N1CCN(C)CC1,51.3 ± 11%
2,COc1ccc(-c2ccc3c(NC(=O)C4CC4)n[nH]c3n2)cc1,-7.27 ± 8.3%
3,COc1ccc(C2=C(N3CCc4ccccc43)C(=O)NC2=O)cc1,-2.53 ± 0.37%
4,C[C@@H]1COC(Nc2ccc3ncnc(Nc4ccc(OCc5nccs5)c(Cl)c4)c3c2)=N1,70.8 ± 5%
5,COc1cc(/C=N/Nc2ncnc3[nH]ncc23)ccc1O,6.52 ± 10%
6,COC(=O)c1ccc2c(C(=Nc3ccc(N(C)C(=O)CN4CCN(C)CC4)cc3)c3ccccc3)c(O)[nH]c2c1 [BIBF1120 (Vargatef)],21.6 ± 14%
7,COc1cc(Nc2ncc(-c3ccccc3)o2)cc(OC)c1,17 ± 3.9%
8,Cc1cc(Nc2nc(N[C@@H](C)c3ccc(F)cc3)c(C#N)cc2F)n[nH]1,96.93 ± 0.13%
9,CC(C)c1cnn2c(NCc3ccccc3)cc(NCCCCCCN)nc12,102 ± 5.9%
10,CC(=O)Nc1cccc(-n2c(=O)n(C3CC3)c(=O)c3c(Nc4ccc(I)cc4F)n(C)c(=O)c(C)c32)c1,31.3 ± 12%
11,CNC(=O)c1cncc(/C=C/c2ccccc2C)c1,25.3 ± 14%
12,FC(F)(F)c1ccc(Nc2nc3ccc(Oc4ccnc(-c5ncc(C(F)(F)F)[nH]5)c4)cc3[nH]2)cc1 [Raf265 Derivative],49.3 ± 21%
13,O=c1cc(-c2cccc3c2Sc2ccccc2S3)oc(N2CCOCC2)c1,86.2 ± 1.3%
14,CCC(=O)N1CCN(c2ccc(-n3c(=O)ccc4cnc5ccc(-c6cnc7ccccc7c6)cc5c43)cc2C(F)(F)F)CC1 [Torin 1],-4.1 ± 10%
15,O=C(Cc1ccc(-c2ccc(OCCN3CCOCC3)cc2)cn1)NCc1ccccc1,33.6 ± 8.5%
16,O=C(NCC1CC1)c1ccc(-c2cccc(C(=O)NC3CC3)c2)cc1,-0.0355 ± 1.1%
17,CCN(CC)Cc1ccc(Nc2nccc(-c3cnn4ncccc34)n2)cc1,-11.5 ± 14%
18,CCOc1nccc2c1nc(-c1nonc1N)n2CC,13.6 ± 0.53%
19,CC(C)(C)c1cnc(CSc2cnc(NC(=O)C3CCNCC3)s2)o1,29.5 ± 24%

row,Compound,growth inhibition
1,Cc1cc(C)c(/C=C2\C(=O)Nc3ccccc32)[nH]1 [Semaxanib (SU5416)],-4.38 ± 12%
2,COc1c(C(N)=O)cc(-c2ccc(Cl)cc2)cc1-c1ccc(S(N)(=O)=O)cc1,1.37 ± 1.2%
3,CNC(=O)c1ccccc1Nc1nc(Nc2ccc(N3CCOCC3)cc2OC)ncc1Cl,-3.4 ± 13%
4,COc1ccc2ncn(-c3cc(O[C@H](C)c4ccccc4Cl)c(C(N)=O)s3)c2c1,1.82 ± 0.29%
5,NS(=O)(=O)c1ccc(-c2cc3ccncc3cc2OCc2ccccc2)cc1,-3.99 ± 6.9%
6,CCn1cc(-c2ccnc3[nH]ccc23)c(-c2cccc(NC(=O)Nc3ccc(OCc4ccccc4)cc3)c2)n1,-0.807 ± 2.3%
7,COc1cccc2cc(-c3nc([C@H]4CC[C@H](C(=O)O)CC4)n4ncnc(N)c34)[nH]c12,16.8 ± 14%
8,CO[C@H]1C[C@@H]2CC[C@@H](C)[C@@](O)(O2)C(=O)C(=O)N2CCCC[C@H]2C(=O)O[C@H]([C@H](C)C[C@@H]2CC[C@@H](O)[C@H](OC)C2)CC(=O)[C@H](C)/C=C(\C)[C@@H](O)[C@@H](OC)C(=O)[C@H](C)C[C@H](C)/C=C/C=C/C=C/1C [Rapamycin (Sirolimus)],30.2 ± 26%
9,C[C@H](NC(=O)/C(C#N)=C/c1cccc(Br)n1)c1ccccc1,99 ± 0.21%
10,COc1cc(Nc2ncc(F)c(Nc3ccc4c(n3)NC(=O)C(C)(C)O4)n2)cc(OC)c1OC,9.08% and 0.52%
11,O=C(O)c1ccc2c(c1)nc(Nc1cccc(Cl)c1)c1ccncc12 [CX-4945 (Silmitasertib)],76.2 ± 9.6%
12,Oc1cccc(-c2nc(N3CCOCC3)c3oc4ncccc4c3n2)c1,22.4 ± 24%
13,O=C(Nc1c[nH]nc1-c1nc2ccc(CN3CCOCC3)cc2[nH]1)NC1CC1,55.7 ± 25%
14,CN1CCN(c2ccc3nc(-c4c(N)c5c(F)cccc5[nH]c4=O)[nH]c3c2)CC1 [Dovitinib (TKI-258)],1.47 ± 0.1%
15,CC(=O)NCc1cccc(C#Cc2cncnc2Nc2ccc(OCc3cccc(F)c3)c(Cl)c2)c1,-1.26 ± 2.3%
16,CN(C)C1CCN(C(=O)c2ccc(NC(=O)Nc3ccc(-c4nc(N5CCOCC5)nc(N5CCOCC5)n4)cc3)cc2)CC1,22.7 ± 7.4%
17,CCc1cccc(CC)c1NC(=O)N1Cc2[nH]nc(NC(=O)c3ccc(N4CCN(C)CC4)cc3)c2C1,33.1 ± 4.9%
18,Cc1cc2c(F)c(Oc3ncnn4cc(OC[C@@H](C)O)c(C)c34)ccc2[nH]1,15.5 ± 23%
19,NC(=O)c1cccc(Nc2nccc(Nc3cccc(F)c3)n2)c1,-4.52 ± 12%
